NCOA1 inh: inhibits human SRC1 coactivator; AID 588354; HEK293 GAL4-SRC1 luciferase reporter, luminescence; Q15788; inhibition, % at 3.6 µM; actives 0.12% (n = 360,000);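 active = inhibition above the campaign mean plus 3 SD, with each screening campaign given its own cutoff, cut at about 60% in these data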;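 also: 0% = DMSO treated cells and 100% = gossypol at 36 µM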
SRC3 inh: inhibits human SRC3 coactivator; Q9Y6Q9; HEK293 GAL4-SRC3 luciferase reporter, luminescence; inhibition, % at 3.6 µM; actives 0.17% (n = 360,000); AID 588352;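 active = inhibition above a per-campaign cutoff, the mean of all compounds plus 3 SD, cut at about 60% in these data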;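 also: 0% = DMSO-treated cells and 100% = gossypol-treated cells at 36 µM; higher means less SRC3-driven luciferase light from the GAL4 reporter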
LRH-1 inv ag: suppresses constitutive activity of human LRH-1 | O00482 | HEK293T StAR-luciferase reporter, LRH-1 transfected, 24 h | inhibition, % at 3.6 µM | actives 0.13% (n = 360,000) | AID 602396;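 active = inhibition above the mean inhibition of all tested compounds plus 3 SD, cut at about 73% in these data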;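 also: 0% = DMSO wells and 100% = reporter-only cells lacking LRH-1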
GalR3 antag: blocks the human galanin receptor 3; actives 0.44% (n = 360,000); inhibition, % at 3 µM; AID 651719; O60755; HEK293 GalR3-CNG cAMP membrane potential fluorescence; galR3 body fused to GalR1 C-terminus;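 active = inhibition above the screen-wide average plus 3 SD, cut at about 13% in these data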;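 also: forskolin and galanin both at EC90 stimulate the cells; cAMP rise reported by CNG channel membrane potential dye signal; 0% = forskolin plus galanin with DMSO and 100% = forskolin alone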
SRC2 inh: inhibits human steroid receptor coactivator 2; Q15596; HEK293 GAL4-SRC2 luciferase reporter, luminescence; inhibition, % at 9 µM; actives 0.17% (n = 370,000); AID 651957;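 active = inhibition above the mean inhibition of all tested compounds plus 3 SD, set per campaign, cut at about 52% in these data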;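 also: 0% = DMSO treated cells and 100% = cells given Gossypol at 36 µM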
NR2F2 inh: blocks human COUP-TFII nuclear receptor; P24468; HEK293T NGFI-A luciferase reporter, luminescence; inhibition, % at 8.6 µM; actives 0.7% (n = 370,000);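 active = inhibition above a per-plate cutoff, mean inhibition of test wells between control levels plus 3 SD, cut at about 38% in these data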;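 also: cells cotransfected with COUP-TFII expression vector driving the NGFI-A reporter; 0% = median of COUP-TF2 test wells and 100% = reporter-only cells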
Target sequence (P24468 whole entry, looked up): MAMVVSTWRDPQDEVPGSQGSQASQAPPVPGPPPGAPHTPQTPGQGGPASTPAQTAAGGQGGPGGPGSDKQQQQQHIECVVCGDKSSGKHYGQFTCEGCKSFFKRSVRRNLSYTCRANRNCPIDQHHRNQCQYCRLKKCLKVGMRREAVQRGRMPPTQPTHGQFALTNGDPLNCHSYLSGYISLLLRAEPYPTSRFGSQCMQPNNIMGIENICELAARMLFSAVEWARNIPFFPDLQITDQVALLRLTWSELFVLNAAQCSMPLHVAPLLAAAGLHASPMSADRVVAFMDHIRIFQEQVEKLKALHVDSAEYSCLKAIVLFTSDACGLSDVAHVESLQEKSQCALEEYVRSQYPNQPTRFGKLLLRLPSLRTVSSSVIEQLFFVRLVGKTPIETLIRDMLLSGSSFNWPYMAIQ
* = called active by the depositor; . = no result given. An excerpt weighted towards active compounds, which were near 1.1% of everything screened.

SMILES	NCOA1 inh	SRC3 inh	LRH-1 inv ag	GalR3 antag	SRC2 inh	NR2F2 inh
CC1CCN(Cc2c(C(=O)N/N=C/c3cc(Br)ccc3O)nnn2-c2nonc2N)CC1	41	68*	8	-9	17	-10
Cc1ccc(N/C(N)=N/c2nc(C)cc(N3CCCCC3)n2)c(C)c1	9	25	20	-12	11	47*
COc1cc(/C=N/NC(=O)c2ccc(COc3cc(C)ccc3C(C)C)cc2)cc(OC)c1O	-13	-13	-36	-4	62*	37
CN(C)c1ccc(/C=C/c2ccc3ccccc3[n+]2C)cc1	63*	70*	97*	0	10	72*
CC(=O)N(Cc1ccc(F)cc1)C1=C(NCCc2ccccc2)C(=O)c2ccccc2C1=O	2	17	28	-3	44	55*
Cc1csc(NC(=O)c2ccc(COc3ccccc3F)o2)n1	.	.	.	.	-18	-11
COc1ccc(C(=O)Nc2cccc(S(=O)(=O)N(C)C)c2)cc1S(=O)(=O)N1CCOCC1	16	23	21	-1	7	-7
CC(C)[C@@H](CO)N1Cc2nnn(Cc3ccccc3)c2-c2ccccc2S1(=O)=O	.	.	.	.	3	0
CCOC(=O)c1c(C)[nH]c(C(=O)COC(=O)/C=C/c2cccc(OC)c2OC)c1C	-16	6	-8	2	-8	-9
Cc1nn(-c2ccc3ccccc3c2)c(=O)c2ccccc12	-104	-75	-109	-3	-70	-40
Cc1nc2c(o1)C(=O)c1ccccc1C2=Nc1ccccc1	37	77*	22	-4	-16	-5
Clc1ccc(CSc2nnc(Cn3cnc4ccccc43)o2)cc1	1	20	17	33*	16	63*
S=C(NCCCCN(Cc1ccc(Cl)cc1)c1ccc(Br)cn1)NCCCc1cnc[nH]1	37	60	95*	-5	41	29
C=CCN1c2ccccc2Sc2cnccc21	17	19	-23	-4	32	3
Cc1nc2ccccc2n1Cc1ccccc1	9	-6	10	-11	2	5
Cc1cc(C)nc(-n2nc(C)cc2Nc2ccccc2)n1	6	-9	75*	-2	-6	28
Cn1c(/C(C#N)=C/c2ccc(-c3ccc(S(N)(=O)=O)cc3)o2)nc2ccccc21	38	68*	-15	0	-16	-17
CN(Cc1cnc2nc(N)nc(N)c2n1)c1ccc(C(=O)NC(CCC(=O)O)C(=O)O)c2ccccc12 (configuration not stated)	73*	64*	46	3	15	14
Cn1nc(CC(=O)NCc2ccc(C(F)(F)F)cc2)c2ccccc2c1=O	-8	21	11	-3	-4	23
COC(=O)c1cc2sccc2n1Cc1nc(-c2ccc(OC)cc2)oc1C	-18	-1	-12	-4	-13	39*
C=CCn1c(C)cc(C(=O)CN2C(=O)c3ccccc3S2(=O)=O)c1C	87*	88*	88*	.	.	.
CC(=O)O[C@@H]1C[C@H]2C(C)(C)C(=O)C=C[C@]2(C)[C@H]2CC[C@@]3(C)[C@H](c4ccoc4)OC(=O)[C@H]4O[C@]43[C@@]21C	24	26	31	-5	52*	30
C/C(=N\NC(=O)c1ccccc1-n1cccc1)c1ccccn1	10	3	0	2	7	0
Cc1ccc(NC2=C/C(=N/S(=O)(=O)c3cccs3)c3ccccc3C2=O)cc1	-66	73*	-101	3	-72	-24
CN(CCCS(=O)(=O)[O-])c1ccc(/C=C/c2ccc3ccccc3[n+]2C)cc1	-8	13	-3	1	-1	6
SMILES	NCOA1 inh	SRC3 inh	LRH-1 inv ag	GalR3 antag	SRC2 inh	NR2F2 inh
COc1cc(OC)c(OC)cc1CNC(=O)c1cccc(S(=O)(=O)N2CCc3ccccc3C2)c1	21	17	13	14*	23	23
O=C(Nc1ccc(F)cc1Cl)C1CCCN1S(=O)(=O)c1cccc2cccnc12 (configuration not stated)	.	.	.	.	16	7
Cc1ccc(S(=O)(=O)/N=C2/C=C(Sc3ncn[nH]3)C(=O)c3ccccc32)cc1	91*	94*	97*	.	.	.
O=C(c1ccc(F)cc1)C(CN1CCOCC1)c1ccccc1 (configuration not stated)	6	74*	8	-6	52	3
O=C(NC1CCCCC1)C(c1ccc(F)cc1)N(CCCN1CCOCC1)C(=O)c1ccc(CN2CCOCC2)o1 (configuration not stated)	93*	-5	21	-8	0	-4
Cc1ccc(-n2c(Cc3cccs3)nnc2SCC(=O)Nc2cccc3ccccc23)cc1	.	.	.	.	8	-9
CC(C)c1ccc(C(=O)Nc2cc(Cl)ccc2C(=O)O)cc1	.	.	.	.	.	7
Cc1ccc(S(=O)(=O)/N=C2\C=C(Nc3ccc(O)cc3)C(=O)c3ccccc32)cc1	90*	92*	95*	.	.	.
N#Cc1c(N)n(C2OC(CO)C(O)C2O)c2ncnc(N)c12 (configuration not stated)	83*	85*	95*	-2	55*	17
c1csc(C2=Nn3c(nnc3-c3ccncc3)SC2)c1	65*	60	41	-3	43	29
CCCCCCC(=O)N(O)C1CC(=O)N(Cc2ccccc2)C1=O (configuration not stated)	2	8	12	-4	9	29
COc1ccc(C)cc1NS(=O)(=O)c1ccc(NC(=O)CN(c2cc([N+](=O)[O-])ccc2C)S(C)(=O)=O)cc1	10	38	27	-12	37	-4
O=C(CSc1nnc(-c2cccnc2)n1-c1ccc(Cl)cc1)c1ccc(F)cc1	.	.	.	.	15	4
CC(=O)Nc1ccc(NC(=O)c2ccc(-c3c(C)noc3C)c3ccoc23)cc1	-9	-11	17	-5	-64	-76
C[C@@H]1/C=C/CC(=O)N[C@H](c2ccc3ccccc3c2)[C@H](C)/C=C/CC(=O)N[C@@H]1c1ccc2ccccc2c1	.	.	.	.	14	9
Cc1cc(C)cc(OC(C)CCN2CCC(C(O)(c3ccccc3)c3ccccc3)CC2)c1 (configuration not stated)	.	.	.	.	-26	-4
O=C(CN1CCC(NC(=O)NC2CCCC2)CC1)Nc1ccc2c(c1)OCCO2	.	.	.	.	-17	10
Cc1ccc(S(=O)(=O)N2CCCc3ccccc32)cc1	7	15	-2	3	6	14
COc1ccc(-n2c(SCC(=O)N/N=C(/C)c3cccc(O)c3)nc3ccccc3c2=O)cc1	.	.	.	.	6	-7
Cc1ccc2nc(C)c3c(c2c1)OC(C(C)(Cl)Br)C3 (configuration not stated)	10	-6	5	-10	20	16
COc1ccc(C(=O)N/N=C/c2cc(Br)ccc2O)cc1OC	34	64*	20	-9	18	-17
CC1(C)C(=O)Nc2ccccc2N1C(=O)COC(=O)c1cc(S(C)(=O)=O)ccc1Cl	-14	4	-19	0	7	-11
COC(=O)[C@@]12CCCCC3=C1N(CCC3)C(=O)[C@H]2CC(=O)NCc1ccc(C)o1	.	.	.	.	-24	-23

High-throughput results (PubChem BioAssay)
